Laboratory results as given in the supplement of paper PMC4022240.
± gives the standard deviation.

Tests used:
Assay in all cases: peptide microarray binding signal (635 nm), min-max normalized on array (fraction of array maximum); higher = stronger binding
[1] = molecular target: T1, HaloTag-ATRX ADD domain (163-292)
T1 chain: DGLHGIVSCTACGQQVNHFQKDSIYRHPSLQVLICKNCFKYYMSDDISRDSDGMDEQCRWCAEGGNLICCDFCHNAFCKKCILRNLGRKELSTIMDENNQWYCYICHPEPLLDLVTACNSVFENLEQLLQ
Method: (§1)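 Histone 13-mer peptides were synthesized as cellulose conjugates with a C-terminal 20-atom PEG linker and printed in triplicate on nitrocellulose. The sequence given is the unmodified backbone; PTMs (Kme1/2/3, Kac, Sph/Tph, Rme/Rme2a/Rme2s, Rcit) are listed in the label and the 'peptide modifications' condition. Slides were probed at 4 °C for 1 h with biotin-labelled (HQ)5-HaloTag reader fusions (ATRX-ADD, ING2-PHD) then streptavidin-Alexa647, or with rabbit histone antibodies then anti-rabbit Alexa647. The mean 635 nm signal of the triplicate spots was scaled 0-1 between the lowest and highest values on each array.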

[2] = molecular target: HaloTag-ING2 PHD (mouse Ing2 200-280)
Method: as §1

[3] = molecular target: anti-H3K4me3 antibody ab8580
Method: as §1

[4] = molecular target: anti-H3K9me3 antibody ab8898
Method: as §1

[5] = peptide region: H2A 11-23, peptide modifications: H2AT16ph, binder concentration: 1:2,000 dilution
[6] = peptide region: H2A 11-23, peptide modifications: H2AT16ph, binder concentration: 1:10,000 dilution
[7] = peptide region: H2A 11-23, peptide modifications: H2AK13ac H2AK15ac H2AT16ph, binder concentration: 1:2,000 dilution
[8] = peptide region: H2A 11-23, peptide modifications: H2AK13ac H2AK15ac H2AT16ph, binder concentration: 1:10,000 dilution
[9] = peptide region: H2B 7-19, peptide modifications: H2BK11ac H2BK12ac H2BK15ac H2BK16ac, binder concentration: 1:2,000 dilution
[10] = peptide region: H2B 7-19, peptide modifications: H2BK11ac H2BK12ac H2BK15ac H2BK16ac, binder concentration: 1:10,000 dilution
[11] = peptide region: H2B 7-19, peptide modifications: H2BK11ac H2BK12ac H2BS14ph H2BK15ac H2BK16ac, binder concentration: 1:2,000 dilution
[12] = peptide region: H2B 7-19, peptide modifications: H2BK11ac H2BK12ac H2BS14ph H2BK15ac H2BK16ac, binder concentration: 1:10,000 dilution
[13] = peptide region: H2B 7-19, binder concentration: 1:2,000 dilution
[14] = peptide region: H2B 7-19, binder concentration: 1:10,000 dilution

RAKAKTRSSRAGL [H2A 11-23 R A K A K Tph R S S R A G L]
peptide microarray binding signal ([1]; peptide region: H2A 11-23, peptide modifications: H2AT16ph, binder concentration: 50 nM): 0.0047 ± 9.3e-05
peptide microarray binding signal ([1]; peptide region: H2A 11-23, peptide modifications: H2AT16ph, binder concentration: 500 nM): 0.00824 ± 0.00034
peptide microarray binding signal ([2]; peptide region: H2A 11-23, peptide modifications: H2AT16ph, binder concentration: 10 nM): 0.00364
peptide microarray binding signal ([2]; peptide region: H2A 11-23, peptide modifications: H2AT16ph, binder concentration: 100 nM): 0.00794 ± 0.00055
peptide microarray binding signal [3, 5]: 0.000472 ± 1.2e-05
peptide microarray binding signal [3, 6]: 0.000913
peptide microarray binding signal [4, 5]: 0.000347 ± 7e-06
peptide microarray binding signal [4, 6]: 0.000807 ± 1.5e-05

RAKAKTRSSRAGL [H2A 11-23 R A Kac A Kac Tph R S S R A G L]
peptide microarray binding signal ([1]; peptide region: H2A 11-23, peptide modifications: H2AK13ac H2AK15ac H2AT16ph, binder concentration: 50 nM): 0.0063 ± 0.00011
peptide microarray binding signal ([1]; peptide region: H2A 11-23, peptide modifications: H2AK13ac H2AK15ac H2AT16ph, binder concentration: 500 nM): 0.0115 ± 0.00047
peptide microarray binding signal ([2]; peptide region: H2A 11-23, peptide modifications: H2AK13ac H2AK15ac H2AT16ph, binder concentration: 10 nM): 0.01009 ± 7e-05
peptide microarray binding signal ([2]; peptide region: H2A 11-23, peptide modifications: H2AK13ac H2AK15ac H2AT16ph, binder concentration: 100 nM): 0.0109 ± 0.00022
peptide microarray binding signal [3, 7]: 0.001265 ± 1e-05
peptide microarray binding signal [3, 8]: 0.00297 ± 7.6e-05
peptide microarray binding signal [4, 7]: 0.00107 ± 7.3e-05
peptide microarray binding signal [4, 8]: 0.00179 ± 3.4e-05

APAPKKGSKKAVT [H2B 7-19 A P A P Kac Kac G S Kac Kac A V T]
peptide microarray binding signal ([1]; peptide region: H2B 7-19, peptide modifications: H2BK11ac H2BK12ac H2BK15ac H2BK16ac, binder concentration: 50 nM): 0.0047 ± 0.00016
peptide microarray binding signal ([1]; peptide region: H2B 7-19, peptide modifications: H2BK11ac H2BK12ac H2BK15ac H2BK16ac, binder concentration: 500 nM): 0.00329 ± 0.00049
peptide microarray binding signal ([2]; peptide region: H2B 7-19, peptide modifications: H2BK11ac H2BK12ac H2BK15ac H2BK16ac, binder concentration: 10 nM): 0.00555 ± 0.00016
peptide microarray binding signal ([2]; peptide region: H2B 7-19, peptide modifications: H2BK11ac H2BK12ac H2BK15ac H2BK16ac, binder concentration: 100 nM): 0.00524 ± 0.00027
peptide microarray binding signal [3, 9]: 0.000264 ± 1e-05
peptide microarray binding signal [3, 10]: 0.000742 ± 1.3e-05
peptide microarray binding signal [4, 9]: 0.000982 ± 5.2e-05
peptide microarray binding signal [4, 10]: 0.00167 ± 2.8e-05

APAPKKGSKKAVT [H2B 7-19 A P A P Kac Kac G Sph Kac Kac A V T]
peptide microarray binding signal ([1]; peptide region: H2B 7-19, peptide modifications: H2BK11ac H2BK12ac H2BS14ph H2BK15ac H2BK16ac, binder concentration: 50 nM): 0.00254 ± 2.9e-05
peptide microarray binding signal ([1]; peptide region: H2B 7-19, peptide modifications: H2BK11ac H2BK12ac H2BS14ph H2BK15ac H2BK16ac, binder concentration: 500 nM): 0.00495 ± 8.6e-05
peptide microarray binding signal ([2]; peptide region: H2B 7-19, peptide modifications: H2BK11ac H2BK12ac H2BS14ph H2BK15ac H2BK16ac, binder concentration: 10 nM): 0.00639 ± 0.00065
peptide microarray binding signal ([2]; peptide region: H2B 7-19, peptide modifications: H2BK11ac H2BK12ac H2BS14ph H2BK15ac H2BK16ac, binder concentration: 100 nM): 0.00163 ± 1.7e-05
peptide microarray binding signal [3, 11]: 0.00523 ± 0.00045
peptide microarray binding signal [3, 12]: 0.00126 ± 2.2e-05
peptide microarray binding signal [4, 11]: 0.000891 ± 6e-05
peptide microarray binding signal [4, 12]: 0.00098 ± 1.7e-05

APAPKKGSKKAVT [H2B 7-19 A P A P K K G S K K A V T]
peptide microarray binding signal ([1]; peptide region: H2B 7-19, binder concentration: 50 nM): 0.002382 ± 1.1e-05
peptide microarray binding signal ([1]; peptide region: H2B 7-19, binder concentration: 500 nM): 0.00743 ± 0.0029
peptide microarray binding signal ([2]; peptide region: H2B 7-19, binder concentration: 10 nM): 0.00328 ± 6.2e-05
peptide microarray binding signal ([2]; peptide region: H2B 7-19, binder concentration: 100 nM): 0.00283 ± 4.6e-05
peptide microarray binding signal [3, 13]: 0.0043 ± 0.0018
peptide microarray binding signal [3, 14]: 0.00114 ± 1.2e-05
peptide microarray binding signal [4, 13]: 0.00116 ± 9.9e-05
peptide microarray binding signal [4, 14]: 0.001211 ± 1.2e-05
